Data: PubChem BioAssay (NCATS)
Inconclusive results are not listed. The source made the active and inactive calls. Unless noted, calls follow the shape of the dose curve; as a rule, active = well fitted curve in the direction sought with a large enough effect; inconclusive = small, poorly fitted or top-dose-only effect, or another doubt; inactive = no such curve, though single readings can be large; an effect the other way counts as inactive or inconclusive.

Key:
[1] = Stat Signaling Pathway (AID 446; active = well fitted curve in either direction with a large enough effect, not every such curve was filed as active;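 also: ME-180 cervical cancer cells given 40 pM IL-6 alongside compound; SIE-controlled beta-lactamase reporter measured as 460/530 nm FRET emission ratio; % is scaled to controls: 0 for no effect and ±100 for the full control effect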); settings: ME-180 (cervical carcinoma) SIE beta-lactamase reporter, IL-6 stimulated, 5 h
How it was run: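 Normalization used AC90 stimulation (300 pM IL-6) and AC90 inhibition (125 nM pan-JAK inhibitor at 40 pM IL-6). The underlying signal is SIE-driven beta-lactamase in ME-180 cells after 5 h IL-6 exposure with compound.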

[2] = target: 3',5'-cyclic-AMP phosphodiesterase 4B (Homo sapiens) (UniProt Q07343); assay: qHTS Assay for Inhibitors of PDE-IV (AID 607; active = well fitted activation curve with a large enough effect in the main read-out, with a control signal flat, not every such curve was filed as active; also: % of control where 0% means no effect); settings: HEK293 ACTOne CNG channel cells, membrane potential fluorescence; series mostly up to 22.9 µM
3',5'-cyclic-AMP phosphodiesterase 4B (Homo sapiens), sequence (Q07343 whole entry, looked up): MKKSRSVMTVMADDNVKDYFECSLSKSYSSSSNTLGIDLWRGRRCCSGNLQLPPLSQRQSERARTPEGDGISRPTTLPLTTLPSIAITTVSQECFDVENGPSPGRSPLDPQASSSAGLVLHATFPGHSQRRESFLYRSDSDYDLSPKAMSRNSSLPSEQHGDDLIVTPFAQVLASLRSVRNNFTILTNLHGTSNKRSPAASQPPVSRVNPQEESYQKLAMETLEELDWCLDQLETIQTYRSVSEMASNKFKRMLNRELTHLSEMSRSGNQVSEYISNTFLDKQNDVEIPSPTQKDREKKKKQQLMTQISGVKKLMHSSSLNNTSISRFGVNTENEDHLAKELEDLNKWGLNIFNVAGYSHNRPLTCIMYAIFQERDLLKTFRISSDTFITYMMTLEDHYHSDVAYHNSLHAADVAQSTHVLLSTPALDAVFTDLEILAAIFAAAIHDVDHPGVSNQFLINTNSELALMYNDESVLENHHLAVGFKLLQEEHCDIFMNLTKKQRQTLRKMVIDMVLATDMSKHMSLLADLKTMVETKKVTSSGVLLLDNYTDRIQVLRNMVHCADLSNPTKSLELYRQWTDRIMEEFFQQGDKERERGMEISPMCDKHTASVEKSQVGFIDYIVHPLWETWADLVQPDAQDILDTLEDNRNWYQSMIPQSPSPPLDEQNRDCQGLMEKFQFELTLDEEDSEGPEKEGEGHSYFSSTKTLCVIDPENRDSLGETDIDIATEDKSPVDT
How it was run: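 HEK293 ACTOne cells with CNG channel (1000/well), endogenous PDE4; membrane potential dye, compounds up to 22.9 uM final. Fluorescence Ex 535/Em 590; RO 20-1724 (100 uM final) as reference.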

[3] = target: Glucocorticoid receptor (Homo sapiens) (UniProt P04150); assay: GR-GFP Redistribution (AID 450;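 active = compounds whose dose series gives a full or clear partial fitted curve of increased nuclear translocation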; also: potency is read from the fitted curve at half-maximal effect); settings: U2OS GR-GFP nuclear translocation, laser cytometry, 2 h
Glucocorticoid receptor (Homo sapiens), sequence (P04150 whole entry, looked up, the tested form may be a part): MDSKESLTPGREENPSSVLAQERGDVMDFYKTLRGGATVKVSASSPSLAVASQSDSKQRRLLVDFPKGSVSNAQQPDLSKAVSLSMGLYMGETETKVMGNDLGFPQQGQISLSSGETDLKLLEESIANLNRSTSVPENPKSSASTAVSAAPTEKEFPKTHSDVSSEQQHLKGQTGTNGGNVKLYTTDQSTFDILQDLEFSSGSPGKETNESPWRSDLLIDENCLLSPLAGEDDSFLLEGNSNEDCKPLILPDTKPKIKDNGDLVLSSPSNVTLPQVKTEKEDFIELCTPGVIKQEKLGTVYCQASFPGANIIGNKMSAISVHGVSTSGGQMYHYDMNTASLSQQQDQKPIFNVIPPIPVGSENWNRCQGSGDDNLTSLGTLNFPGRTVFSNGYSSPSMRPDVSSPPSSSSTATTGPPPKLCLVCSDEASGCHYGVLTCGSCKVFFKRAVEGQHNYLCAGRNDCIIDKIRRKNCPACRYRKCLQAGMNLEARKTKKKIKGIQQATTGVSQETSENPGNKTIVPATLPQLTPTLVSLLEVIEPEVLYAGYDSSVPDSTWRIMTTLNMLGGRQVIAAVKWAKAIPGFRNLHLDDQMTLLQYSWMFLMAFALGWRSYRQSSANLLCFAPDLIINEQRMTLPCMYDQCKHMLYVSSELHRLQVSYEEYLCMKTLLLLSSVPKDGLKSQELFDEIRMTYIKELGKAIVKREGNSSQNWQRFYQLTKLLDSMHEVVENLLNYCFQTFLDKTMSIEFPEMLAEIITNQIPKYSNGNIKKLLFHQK

[4] = target: Glucocorticoid receptor (Homo sapiens) (UniProt P04150); assay: GR-EFC Redistribution (AID 451; calls by dose curve; also: potency is read from the fitted curve at half-maximal effect); settings: CHO-K1 GR-EFC translocation, beta-gal luminescence, 2 h
How it was run: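 CHO-K1 cells expressing nuclear EA and GR-ED fragments of b-gal; compounds titrated up to 46 uM final, 2 h at 37 C. GR nuclear translocation read as complemented b-gal luminescence after 1 h RT detection.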

[5] = target: Mitogen-activated protein kinase 10 (Mus musculus) (UniProt Q61831); assay: JNK3 AlphaScreen Assay (AID 530; active = well fitted curve in either direction with a large enough effect, not every such curve was filed as active;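 also: kinase came from lysate of stimulated human HepG2 cells; signal reports phosphorylation of biotinylated GST-cJun 1-79 at Ser73 with 10 µM ATP; % is scaled to controls: 0 for no effect and ±100 for the full control effect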); settings: JNK3 lysate, c-Jun phosphorylation; series mostly up to 57.1 µM
How it was run: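 HepG2 lysate (IL-1b/TNFa pre-activated) + biotin-GST-cJun 1-79 + anti-pSer73 cJun; cpd titration, 15 min RT; ATP 10 uM start; Tris pH 7.6, MgCl2, DTT, vanadate; beads in EDTA buffer; AlphaScreen.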

[6] = Cell Viability - N2a (AID 540); settings: N2a mouse neuroblastoma cell viability; at 92.2 µM (top of the series);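 also: cells exposed to compound for 40 h at 37 °C; plate controls were DMSO alone for no effect and tamoxifen control for full effect; nearly all actives have a fitted effect of over 45% in size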
How it was run: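 N2a mouse neuroblastoma, 1500 cells/well, 5 hr settle; compound 40 hr, 37 °C; CellTiter-Glo 20 min RT; luminescence; Hill-fit AC50.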

[7] = Cell Viability - NIH 3T3 (AID 541); settings: NIH 3T3 cell viability, qHTS; activity change, negative = cytotoxicity: at 92.2 µM (top of the series);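 also: cells exposed to compound for 40 hours; plate controls were DMSO alone for no effect and tamoxifen positive control for full effect; nearly all actives have a fitted effect of over 25% in size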
How it was run: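 qHTS format; 40 hr compound exposure, 37 °C; CellTiter-Glo luminescence (cellular ATP) read-out after 20 min at RT. Decrease in ATP = cytotoxicity; AC50 from standard Hill fit.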

[8] = Cell Viability - HUV-EC-C (AID 542); settings: HUV-EC-C endothelial cell viability, qHTS; series mostly up to 92.2 µM;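 also: cells exposed to compound for 40 hours; % is scaled to controls: 0 for no effect and ±100 for the full control effect; nearly all actives have a fitted effect of over 35% in size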
How it was run: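 Luminescent ATP read-out (CellTiter-Glo, 20 min room temperature) after 40 hr compound treatment of HUV-EC-C cells at 37 °C. Concentration-response data fitted with the standard Hill equation to give AC50; tamoxifen and doxorubicin served as positive controls.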

[9] = Cell Viability - SH-SY5Y (AID 544); settings: SH-SY5Y neuroblastoma cell viability; viability change, negative = cytotoxic: at 92.2 µM (top of the series);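 also: cells exposed to compound for 40 hours; nearly all actives have a fitted effect of over 55% in size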; also: potency is read from the fitted curve at half-maximal effect
How it was run: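 SH-SY5Y, 1500 cells/well, 5 hr pre-incubation 37 °C; cpd 40 hr 37 °C; CellTiter-Glo 20 min RT; luminescence (ATP) read. qHTS concentration-response, Hill fit → AC50. Tamoxifen, doxorubicin as positive controls.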

[10] = Cell Viability - Renal Proximal Tubule (AID 545); settings: renal proximal tubule cells viability; at 91.7 µM (top of the series) unless noted;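 also: cells exposed to compound for 40 hours; nearly all actives have a fitted effect of over 40% in size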
How it was run: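 Primary rat renal proximal tubule cells (1000/well) were treated with compounds for 40 hr at 37 °C in complete medium. Intracellular ATP was measured by CellTiter-Glo luminescence, and AC50 values came from Hill-equation fits of concentration-response data.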

[11] = Cell Viability - Mesenchymal (AID 546); settings: mesenchymal cells viability, qHTS; series mostly up to 91.7 µM;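 also: cells exposed to compound for 40 hours before reading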
How it was run: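 Human renal mesenchymal cells (glomerulus-derived), 1000 cells/well, 5 hr 37 °C pre-incubation; compound 40 hr, 37 °C; CellTiter-Glo, 20 min RT; luminescence; AC50 via Hill equation.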

[12] = Cellular Toxicity (caspase-3) HepG2 (AID 654); settings: HepG2 caspase-3 activation, luminescence; series mostly up to 92.2 µM; also: potency is read from the fitted curve at half-maximal effect;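 as to caspase-3 activation: cells exposed to compound for 16 hours before reading; 0% = DMSO alone and 100% = caspase signal from 100 µM tamoxifen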
How it was run: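 Luminescent Caspase-Glo 3/7 readout after 16 hr compound exposure of human hepatocellular carcinoma HepG2 cells at 37 °C; qHTS concentration-response, normalized DMSO = 0%, 100 uM tamoxifen = 100%; AC50 by standard Hill equation.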

[13] = Cellular Toxicity (caspase-3) Jurkat (AID 655); settings: Jurkat caspase-3 activation, luminescence; caspase-3 activation: at 92.2 µM (top of the series), DMSO = 0%, tamoxifen = 100%;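 also: cells exposed to compound for 16 h at 37 °C before reading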; also: potency is read from the fitted curve at half-maximal effect
How it was run: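 Jurkat cells (5000/well) in complete medium were treated with compounds for 16 hr at 37 °C, then Caspase-Glo 3/7 luminescence was read after 20 min at room temperature. Data normalized to DMSO (basal) and 100 uM tamoxifen (100%); AC50 from Hill fit.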

[14] = Cellular Toxicity (caspase-3) HUV-EC-C (AID 656); settings: HUV-EC-C cells, caspase-3 activation (apoptosis), vehicle = 0, 100 µM tamoxifen = 100%; series mostly up to 92.2 µM
How it was run: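 HUV-EC-C endothelial cells, 1000/well, were pre-incubated 5 hr at 37°C, then exposed to compounds for 16 hr at 37°C. Caspase-Glo 3/7 luminescence was read after 20 min at room temperature. AC50 came from Hill fits, normalized to DMSO and 100 uM tamoxifen.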

[15] = Cellular Toxicity (caspase-3) SHSY5Y (AID 657); settings: SH-SY5Y caspase-3 activation; series mostly up to 91.7 µM; also: potency is read from the fitted curve at half-maximal effect
How it was run: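 SH-SY5Y human neuroblastoma cells (1500/well) were treated with compounds for 16 h at 37 °C, then Caspase-Glo 3/7 luminescence was read after 1 h at room temperature. Data normalized to DMSO and 10 uM staurosporine; AC50 from Hill fits.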

[16] = Cellular Toxicity (caspase-3) BJ (AID 658); settings: BJ fibroblasts, luminescence, normalized: DMSO 0%, staurosporine 100%; series mostly up to 91.7 µM
How it was run: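 qHTS, BJ fibroblasts, 1000 cells/well; 5 hr preincubation, 16 hr compound, 37 °C; Caspase-Glo 3/7 reagent, 1 hr RT; luminescence. DMSO = 0%, 10 uM staurosporine = 100%. Hill-equation AC50.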

[17] = Cellular Toxicity (caspase-3) MRC-5 (AID 659); settings: MRC-5 cells, luminescence, normalized: DMSO 0%, 10 µM staurosporine 100%; series mostly up to 91.7 µM
How it was run: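 MRC-5 fibroblasts, 1500/well; 16 h cpd, 37 °C; Caspase-Glo 3/7, 1 h RT; lumi read. Norm: DMSO = 0%, 10 uM staurosporine = 100%. Hill-fit AC50 from qHTS conc-response.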

[18] = Cellular Toxicity (caspase-3) Mesangial (AID 660); settings: mesangial cells, normalized: DMSO 0%, 100 µM tamoxifen 100%; series mostly up to 91.7 µM;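 also: combined caspase 3 and 7 activity read by Caspase-Glo luminescence; cells exposed to compound for 16 h before the caspase read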
How it was run: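 Luminescent Caspase-Glo 3/7 readout (aminoluciferin substrate cleavage, 20 min RT) after 16 h compound exposure at 37 °C of normal human mesangial cells. Signal increase normalized between DMSO basal and 100 uM tamoxifen; Hill-equation AC50.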

[19] = Cellular Toxicity (caspase-3) SK-N-SH (AID 661); settings: SK-N-SH caspase-3 activation, qHTS, DMSO as zero, staurosporine as full; series mostly up to 91.7 µM
How it was run: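 Luminescent Caspase-Glo 3/7 read-out after 16 hr compound exposure of SK-N-SH neuroblastoma cells at 37 °C. Signal increase normalized to DMSO (basal) and 10 uM staurosporine (100%); AC50 from Hill equation fits of qHTS concentration-response data.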

[20] = Cellular Toxicity (caspase-3) H-4-II-E (AID 663); settings: H-4-II-E rat hepatoma, scaled: DMSO 0%, 100 µM tamoxifen 100%; at 92.2 µM (top of the series);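 also: cells exposed to compound for 16 hr before readout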
How it was run: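 H-4-II-E rat hepatoma, 1500 cells/well, 5 hr settle at 37 °C; compound 16 hr, 37 °C, complete medium; Caspase-Glo 3/7, 20 min RT; luminescence. DMSO = 0%, 100 uM tamoxifen = 100%; Hill-equation AC50.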

N#CC(C#N)=Cc1ccc(O)c(O)c1
inactive: activity, negative = inhibition ([1]; at 38 µM (top of the series)) -24.2% | outcome [2]

NP(N)(=O)NC(=O)c1ccc(F)cc1
inactive: Potency [3] > 46 µM | Potency [4] > 46 µM | outcome [5] | outcome [2]

CCCN1CCC[C@@H]2Cc3nc(N)ncc3C[C@H]21
inactive: activity, negative = inhibition ([1]; at 38 µM (top of the series)) -19.8% | outcome [5] | outcome [2]

Nc1ccncc1
inactive: activity, negative = inhibition ([1]; at 38 µM (top of the series)) 18.2% | outcome [5] | outcome [2]

CN(C)CCN(C)CCc1ccc(Cl)c(Cl)c1
inactive: Potency [3] > 46 µM | Potency [4] > 46 µM | outcome [5]

NCC(O)c1ccc(O)cc1 (configuration not stated)
inactive: outcome [5] | activity change, negative = cytotoxicity [6] -14.9% | activity change, negative = cytotoxicity [7] -28.6% | outcome [8] | viability change, negative = cytotoxic [9] -12.1% | activity change, negative = cytotoxicity [10] -6.15% | outcome [11] | Potency [12] | caspase-3 activation [13] -0.0147% | outcome [14] | Potency [15] | outcome [16] | outcome [17] | outcome [18] | outcome [19] | caspase-3 activation [20] -0.161%

N[C@@H](Cc1ccc(N(CCCl)CCCl)cc1)C(=O)O
inactive: outcome [5] | outcome [14] | outcome [16] | outcome [17]
active: activity change, negative = cytotoxicity [6] -94.8% | activity change, negative = cytotoxicity [7] -113% | Potency [9] 0.251 µM | activity change, negative = cytotoxicity [10] -104% | Potency [12] 31.6 µM | Potency [13] 25.1 µM | Potency [15] 2.51 µM | caspase-3 activation [20] 116%

N[C@@H]1C[C@H]1c1ccccc1
inactive: activity, negative = inhibition ([1]; at 38 µM (top of the series)) 20.3% | outcome [5] | outcome [2]

CNCC(O)c1ccc(O)cc1 (configuration not stated)
inactive: activity, negative = inhibition ([1]; at 17.2 µM (top of the series)) 14.9% | Potency [3] > 20.6 µM | activity change, negative = cytotoxicity [6] -10.6% | activity change, negative = cytotoxicity [7] 2.22% | outcome [8] | viability change, negative = cytotoxic [9] -15.7% | activity change, negative = cytotoxicity [10] -6.79% | outcome [11] | Potency [12] | caspase-3 activation [13] 2.25% | outcome [14] | Potency [15] | outcome [16] | outcome [17] | outcome [18] | outcome [19] | caspase-3 activation [20] -0.124%

C#CCN(C)[C@H](C)Cc1ccccc1
inactive: Potency [3] > 46 µM | Potency [4] > 46 µM | outcome [5] | outcome [2]
